# Measured values reported in PubChem BioAssay.
# Calls of active or inactive are those of the source.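 The calls were made as follows, unless noted: active = compounds whose cell count with miR-34 switched on is under 0.7 times the count with it off; inactive = the rest.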
# Assays:
# [1] = viability loss with induced miR-34 in A549 – imaging, A549 dox-inducible miR-34, nuclei and caspase counts, primary screen (AID 1347080); settings: A549 miR-34 inducible, Hoechst nuclei count, 48 h
# [2] = MELAS cybrid and Rieske KO viability enhancers – cell-based, MELAS cybrids, Rieske KO mouse fibroblasts, CellTiter-Glo, primary screen (AID 1508586;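 active = mean z-score across replicates of 1.96 or higher in either the MELAS or the Rieske mutant cell line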;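 also: z relative to plate mean and SD of compound and empty wells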); settings: low glucose
# [3] = tested on: Hepatitis C virus NS3 helicase; assay: blockers of NS3h binding to ssDNA – biochemical, fluorescence polarization, LOPAC1280 library, primary screen (AID 687035; in the data active = inhibition above about 37%); settings: Purified HCV NS3 helicase, Cy5-dT15 ssDNA binding fluorescence polarization; stronger effect = higher value; concentration not given here
# [4] = compounds altering Cy5-DNA-NS3h complex signal – biochemical, LOPAC1280, artefact control for HCV NS3 helicase inhibitor project (AID 687037; call rule not given here); settings: Cy5-DNA-NS3h complex fluorescence interference counterscreen
# [5] = blockers of cellular phospholipid synthesis – cell-based, LOPAC library, screen 4, primary screen (AID 1347384; call rule not given here); settings: animal cells, phospholipid biosynthesis inhibition screen; at 10 µM
# [6] = galactose survival enhancers in mitochondrial complex I cybrids – cell-based, galactose medium, ATP luminescence, primary screen (AID 1645843;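 active = z-score of at least 1.8 in each of two replicates, scored against plate mean and spread of sample wells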;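 also: positive z means more ATP and so rescue of galactose-driven cybrid death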); settings: complex I mutant cybrid cells, 72 h, stronger effect = higher value
# [7] = stronger effect = lower value, cell number ratio, induced over uninduced
# [8] = measured here: relative caspase fold change +Dox/-Dox
# [9] = measured here: total cells with miR-34 induction, stronger effect = lower value
# [10] = measured here: total cells without miR-34 induction
# [11] = MELAS cybrid survival, CellTiter-Glo 48 h, stronger effect = higher value
# [12] = Rieske KO mouse fibroblast survival, CellTiter-Glo 72 h
SMILES,"fold change [1, 7]","fold change [1, 8]","cell count [1, 9]","cell count [1, 10]","z-score [2, 11]","z-score [2, 12]",fold change ([1]; stronger effect = lower value),inhibition [3],fluorescence ratio (interference) [4],outcome [5],z-score [6]
CC(=Cc1csc(C)n1)C1CC2OC2CCCC(C)C(O)C(C)C(=O)C(C)(C)C(O)CC(=O)O1 (stereo not given),1.08 (inactive),1.17,1520,1410,1.25 (inactive),0.224,,,,,
Cc1sc2c(c1C)C(c1ccc(Cl)cc1)=NC(CC(=O)OC(C)(C)C)c1nnc(C)n1-2 (stereo not given),,0.485,5260,5520,0.154 (inactive),-3.85,0.954 (inactive),,,,
CC1CCCC=C[C@@H]2CC(O)C[C@H]2C(O)C=CC(=O)O1 (stereo not given in full),1.09 (inactive),1.21,2230,2050,4.01 (active),-2.64,,,,,
O=C1CCC[C@@H]2[C@@H]3CCCN4CCC[C@H](CN12)[C@@H]34,0.961 (inactive),1.02,9040,9410,-0.296 (inactive),0.336,,,,,
C=CC[C@@]1(O)CC[C@H]2[C@@H]3CCC4=CC(=O)CCC4=C3C=C[C@@]21C,0.88 (inactive),0.451,7350,8350,-0.295 (inactive),-0.164,,,,,
COCC1OC(=O)c2coc3c2[C@@]1(C)C1=C(C3=O)[C@@H]2CCC(=O)[C@@]2(C)CC1OC(C)=O (stereo not given in full),0.933 (inactive),0.632,3850,4130,3.45 (active),-0.534,,,,,
COC1CCC(OC2C[C@H]([C@]3(C)CC[C@]4(CC(O)C(C)[C@@H](C(C)C=C(C)C(=O)C(C)CC(C)C(=O)O)O4)O3)O[C@]3(O[C@@H]([C@H]4O[C@@](O)(CO)C(C)CC4C)CC3C)C2C)OC1C (stereo not given in full),0.953 (inactive),1.13,874,918,0.291 (inactive),-2.77,,,,,
N#CC(OC1OC(COC2OC(CO)C(O)C(O)C2O)C(O)C(O)C1O)c1ccccc1 (stereo not given),,1,6790,8280,-0.2 (inactive),-0.452,0.82 (inactive),,,,
CN1CCN(c2nc3ccccc3nc2Cl)CC1,0.946 (inactive),0.445,7800,8250,-0.222 (inactive),-0.11,,,,,
CC1CC[C@H]2C(C)C(=O)O[C@@H]3O[C@@]4(C)CC[C@@H]1[C@]32OO4 (stereo not given in full),0.916 (inactive),0.744,6910,7540,-0.427 (inactive),0.217,,,,,
C[C@]12NC(Cc3ccccc31)c1ccccc12,,0.318,8080,8230,-0.147 (inactive),-0.0728,0.981 (inactive),,,,
O=c1[nH]c2ccc(Cl)cc2c(NC2CN3CCC2CC3)c1-c1nc2ccccc2[nH]1 (stereo not given),0.941 (inactive),1.09,1120,1200,1.28 (inactive),-3.49,,,,,
CCN1C[C@@]2(COC)C3[C@@H](OC)C4[C@@H]1C3([C@@H]1C[C@@]3(O)[C@H](OC(=O)c5ccccc5)[C@@H]1[C@]4(OC(C)=O)[C@@H](O)[C@@H]3OC)[C@H](OC)C[C@H]2O,,1.67,10600,10500,,,1.01 (inactive),-4% (inactive),1 (inactive),inactive,0.075 (inactive)
CC(=O)O[C@@]12CO[C@@H]1CC(O)[C@@]1(C)C(=O)C(O)C3=C(C)C(O)C[C@@](O)(C(OC(=O)c4ccccc4)[C@H]21)C3(C)C (stereo not given in full),1 (inactive),0.634,6370,6370,-0.382 (inactive),1.02,,,,,
CC(C)[C@@]12OC1C1O[C@]13[C@]1(OC1C[C@@H]1C4=C(CC[C@@]13C)C(=O)OC4)C2O (stereo not given in full),0.989 (inactive),0.482,1650,1670,1.17 (inactive),-0.457,,,,,
CC1CNCCc2ccc(Cl)cc21 (stereo not given),,0.645,8250,9060,-0.213 (inactive),-0.176,0.911 (inactive),,,,
CC1C=CC=CCCC=CC=CC=CC=CC(OC2OC(C)C(O)C(N)C2O)CC2O[C@@](O)(CC(O)C(O)CCC(O)CC(O)CC(O)CC(=O)OC(C)C(C)C1O)CC(O)C2C(=O)O (stereo not given in full),0.946 (inactive),1.01,7910,8370,0.0382 (inactive),0.415,,,,,
O=c1cccc2n1CC1CNCC2C1 (stereo not given),,1.17,7650,8430,-0.233 (inactive),-0.215,0.908 (inactive),,,,
CCC1C=CC=CCC(C)C(O)[C@@](C)(O)C(=O)C(C)[C@@H](O)C(C)C(=O)C(C)C(O)C(C)C=CC(=O)OC2C(C)[C@]3(CCC(C)C(CC(C)O)O3)OC(CC1)[C@H]2C (stereo not given in full),1.1 (inactive),0.572,3070,2800,-0.13 (inactive),-0.402,,,,,
C=CCN1CC[C@]23c4c5ccc(O)c4O[C@H]2C(=O)CC[C@@]3(O)C1C5,,1.73,7860,8350,0.0762 (inactive),-0.34,0.942 (inactive),,,,
CN1CC[C@@]2(C)c3cc(OC(=O)Nc4ccccc4)ccc3N(C)[C@@H]12,,1.22,10200,10600,,,0.963 (inactive),-3% (inactive),1 (inactive),inactive,-0.985 (inactive)
